Test results: PubChem BioAssay AID1159580 (chemical genetic matrix, 2015)
The campaign covered roughly 5,500 compounds. About 2,000 (36%) were called active. Not shown: some 18% with an inconclusive outcome. The list shows a part of the results. A number with no mark means an inactive call. No stated cut-off is given here; in the data, active means normalized growth mostly below about 0.91 (no sharp cut-off); inconclusive means no clear call, values can overlap the other calls; inactive means mostly above about 0.92.

Experiment: chemical genetic growth profiling, strain panel (AID 1159580);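 further: tested at 20 µM; growth read once vehicle control cultures reached saturation at 30 °C; 1 = growth at the plate median or of vehicle wells; lower values mean less growth of the strain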
Conditions: S. cerevisiae deletion strains, growth OD
[1] = locus YHR030C, strain SLT2, active compounds read low
[2] = locus YHR079C, strain IRE1, active compounds read low
[3] = locus YJL095W, strain BCK1, active compounds read low
[4] = locus YJR066W, strain TOR1, active compounds read low
[5] = locus YLR113W, strain HOG1, active compounds read low
[6] = locus YNL183C, strain NPR1, active compounds read low
[7] = locus YOR231W, strain MKK1, active compounds read low
[8] = locus YPL256C, strain CLN2, active compounds read low

CC(N)C(=O)NC(Cc1ccccc1)C(=O)O (centres undefined)
normalized growth [1]: 0.937
normalized growth [2]: 0.952
normalized growth [3]: 0.96
normalized growth [4]: 0.886
normalized growth [5]: 1.02
normalized growth [6]: 0.89
normalized growth [7]: 0.982
normalized growth [8]: 0.925

O=C1C(=O)N(CN2CCc3c([nH]c4ccccc34)C2C(F)(F)F)c2ccc(F)cc21 (centres undefined)
normalized growth (locus YAR019C, strain CDC15, active compounds read low): 0.978
normalized growth (locus YBL105C, strain PKC1, active compounds read low): 0.983
normalized growth (locus YBR135W, strain CKS1, active compounds read low): 0.982
normalized growth (locus YBR136W, strain MEC1, active compounds read low): 0.974
normalized growth (locus YBR160W, strain CDC28, active compounds read low): 0.962
normalized growth (locus YDL017W, strain CDC7, active compounds read low): 0.983
normalized growth (locus YDL028C, strain MPS1, active compounds read low): 0.975
normalized growth (locus YDL101C, strain DUN1, active compounds read low): 0.988
normalized growth (locus YDL108W, strain KIN28, active compounds read low): 0.973
normalized growth (locus YDL132W, strain cdc53, active compounds read low): 0.972
normalized growth (locus YDL214C, strain PRR2, active compounds read low): 0.841
normalized growth (locus YDR052C, strain DBF4, active compounds read low): 0.991
normalized growth (locus YDR054C, strain cdc34, active compounds read low): 0.974
normalized growth (locus YDR226W, strain ADK1, active compounds read low): 0.98
normalized growth (locus YDR477W, strain SNF1, active compounds read low): 0.86
normalized growth (locus YER123W, strain YCK3, active compounds read low): 0.692
normalized growth (locus YER133W, strain GLC7, active compounds read low): 0.894
normalized growth (locus YFL009W, strain cdc4, active compounds read low): 0.977
normalized growth (locus YFL029C, strain CAK1, active compounds read low): 0.959
normalized growth (locus YFR003C, strain YPI1, active compounds read low): 0.981
normalized growth (locus YFR019W, strain FAB1, active compounds read low): 0.839
normalized growth (locus YFR028C, strain CDC14, active compounds read low): 0.963
normalized growth (locus YGR040W, strain KSS1, active compounds read low): 0.891
normalized growth (locus YGR052W, strain FMP48, active compounds read low): 0.804
normalized growth (locus YGR092W, strain DBF2, active compounds read low): 0.612
normalized growth [1]: 0.329 (active)
normalized growth [2]: 0.667
normalized growth (locus YHR082C, strain KSP1, active compounds read low): 0.614
normalized growth (locus YHR205W, strain SCH9, active compounds read low): 0.795
normalized growth (locus YIL147C, strain SLN1, active compounds read low): 0.982
normalized growth [3]: 0.791
normalized growth (locus YJL128C, strain PBS2, active compounds read low): 0.934
normalized growth (locus YJL157C, strain FAR1, active compounds read low): 0.886
normalized growth (locus YJR016C, strain ILV3, active compounds read low): 0.993
normalized growth (locus YJR066W, strain TOR1 (second series), active compounds read low): 0.825
normalized growth [4]: 0.784
normalized growth (locus YKL048C, strain ELM1, active compounds read low): 0.879
normalized growth (locus YKL067W, strain YNK1, active compounds read low): 0.865
normalized growth (locus YKL101W, strain HSL1, active compounds read low): 0.711 (active)
normalized growth (locus YKL193C, strain SDS22, active compounds read low): 0.972
normalized growth (locus YKL203C, strain TOR2, active compounds read low): 0.934
normalized growth [5]: 0.726 (active)
normalized growth (locus YLR133W, strain CKI1, active compounds read low): 0.836
normalized growth (locus YLR403W, strain SFP1, active compounds read low): 0.942
normalized growth (locus YML070W, strain DAK1, active compounds read low): 0.716
normalized growth (locus YMR001C, strain CDC5, active compounds read low): 0.962
normalized growth (locus YMR205C, strain PFK2 (second series), active compounds read low): 0.888
normalized growth (locus YMR277W, strain FCP1, active compounds read low): 0.947
normalized growth (locus YNL006W, strain LST8, active compounds read low): 0.982
normalized growth (locus YNL020C, strain ARK1, active compounds read low): 0.741
normalized growth (locus YNL161W, strain CBK1, active compounds read low): 0.979
normalized growth [6]: 0.666
normalized growth (locus YNL207W, strain RIO2, active compounds read low): 0.983
normalized growth (locus YNL222W, strain SSU72, active compounds read low): 0.98
normalized growth (locus YNL307C, strain MCK1 (second series), active compounds read low): 0.682
normalized growth (locus YOL078W, strain AVO1, active compounds read low): 0.972
normalized growth (locus YOL136C, strain PFK27, active compounds read low): 0.711
normalized growth (locus YOR061W, strain CKA2, active compounds read low): 0.917
normalized growth (locus YOR119C, strain RIO1, active compounds read low): 0.907
normalized growth [7]: 0.8
normalized growth (locus YOR329C, strain SCD5, active compounds read low): 0.994
normalized growth (locus YPL031C, strain PHO85, active compounds read low): 0.82
normalized growth (locus YPL153C, strain RAD53, active compounds read low): 0.74
normalized growth (locus YPL204W, strain HRR25, active compounds read low): 0.798
normalized growth (locus YPL209C, strain IPL1, active compounds read low): 0.987
normalized growth [8]: 0.471 (active)
normalized growth (locus YPR025C, strain CCL1, active compounds read low): 0.993
normalized growth (locus YPR106W, strain ISR1, active compounds read low): 0.978
normalized growth (locus YPR111W, strain DBF20, active compounds read low): 0.969
normalized growth (strain NNK1, active compounds read low): 0.981
normalized growth (strain TSCII, active compounds read low): 0.958
